Screening data deposited in PubChem by several laboratories.
Shown are actives, neighbours in structure and some others; about 4.7% of the full set was active somewhere.
PfHsp90 yeast 2 = growth inhibition of yeast expressing Plasmodium Hsp90; inhibition, % at 9.4 µM; AID 504621; S. cerevisiae expressing PfHsp90, BacTiter-Glo ATP, 48 h; yeast lacking PDR1 and PDR3 efflux regulators; actives 0.32% (n = 310,000);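 active = every replicate shows inhibition above about 80%, whatever the replicate mean, limit read from the data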;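 also: 0% = DMSO neutral controls and 100% = 20 µM radicicol positive controls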
tim10-1 inh = inhibits growth of tim10-1 mutant yeast; actives 2.2% (n = 330,000); AID 463190; inhibition, % at 20 µM; S. cerevisiae tim10-1 ts strain growth, BacTiter-Glo, 24 h;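 active = inhibition of at least 40%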;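 also: mutant grown at 25 °C; 0% = DMSO wells with yeast and 100% = wells holding no yeast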
TIM10 inh = inhibits growth of TIM10 yeast strain; S. cerevisiae TIM10 strain growth, BacTiter-Glo luminescence, 24 h; inhibition, % at 10 µM; actives 1.4% (n = 330,000); AID 463195;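 active = inhibition of 40% or more at the single tested concentration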;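 also: wild-type TIM10 isogenic control strain grown at permissive 25 °C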
tim23-1 inh = inhibits growth of tim23-1 mutant yeast; inhibition, % at 20 µM; actives 1.3% (n = 330,000); S. cerevisiae tim23-1 growth, BacTiter-Glo luminescence, 24 h;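 active = growth inhibition of the mutant yeast at or above 50%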;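 also: temperature-sensitive mutant grown at 25 °C; plate controls were DMSO-treated mutant yeast for no effect and medium wells lacking yeast for full effect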
SKKanGAS inh = inhibitors of SKKanGAS S. pyogenes growth in kanamycin (SK-promoter or general growth effect); BacTiter-Glo, 6 h; inhibition, % at 7.5 µM; actives 1.3% (n = 300,000); AID 1662;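 active = mean replicate score, as percent of positive control median, at least 50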;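 also: strain carries kanamycin resistance gene driven by streptokinase promoter and grows in 40 µg/ml kanamycin; loss of luminescence reflects streptokinase promoter inhibition or plain growth inhibition; 0% = median of DMSO wells and 100% = positive control at its reference dose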
Calb FLC = affects C. albicans growth with fluconazole; C. albicans CaCi-2 (fluconazole-resistant clinical isolate) + fluconazole, Alamar Blue growth, 48 h; actives 0.57% (n = 300,000); growth inhibition, % (no concentration beside the values); AID 1979;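 active = growth inhibition above about 58% in most replicates, limit read from the data, passing the limit was not always enough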;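 also: all wells also contain fluconazole at 8 µg/ml as a sub-toxic cotreatment; 0% = median of DMSO wells and 100% = median of geldanamycin control wells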
Active calls of the source: *; ? = inconclusive; / = not tested or not shown; ! = not active in a repeat.

SMILES	PfHsp90 yeast 2	tim10-1 inh	TIM10 inh	tim23-1 inh	SKKanGAS inh	Calb FLC
CC1CCN(c2nc(-c3cccnc3)nc3scc(-c4ccccc4)c23)CC1	-14.3	26.6	7.8	19.6	74.9*	4.2
CC(C)(CC(=O)O)CC(=O)N1CCN(c2nc3cc(Cl)ccc3s2)CC1	-42.7	0.9	12.1	-2.8	-2.3	-2.5
CCN(CC)c1ccc2cc(-c3nc4ccccc4[nH]3)c(=O)oc2c1	6.3	-1.1	34.2	5.0	-5.2	32.9
FC(F)(F)c1cc(-c2ccccc2)nc(N2CCCCC2)n1	17.9	8.8	-8.6	9.6	84.3*	-6.0
CSc1ccccc1OCc1cc(C(=O)N2CCN(C)C(c3ccccc3)C2)no1 (stereo unspecified)	135.3*	35.2	6.3	48.3	2.6	2.3
C=CCn1c(SCc2c(C)noc2C)nc2sc3c(c2c1=O)CCCCC3	/	19.0	-0.1	9.8	54.3*	-2.1
O=C(NNC(=O)c1ccccc1OCc1ccccc1Cl)c1csc(N2CCOCC2)n1	-1.4	20.2	25.2	22.9	60.2*	8.7
O=S(=O)(c1ccccc1)N1CCN=C1SCc1c(F)cccc1Cl	-0.9	16.8	-6.8	30.2	64.1*	11.6
COc1ccccc1CN1CC(C(=O)NCc2nccn2C)CCC1=O (stereo unspecified)	-4.9	-4.3	-1.2	-5.5	-4.4	-3.6
COc1ccc(N2CC(C(=O)N/N=C/c3cc([N+](=O)[O-])ccc3O)CC2=O)cc1 (stereo unspecified)	-7.0	6.9	0.0	7.5	68.5*	-1.9
C=CCn1c(N)nc2ccccc21	-21.7	0.2	-2.0	8.3	3.4	82.3*
COc1ccc(C(=O)O)cc1NC(=S)NC(=O)c1ccc(-c2ccc(Cl)cc2)o1	-9.1	2.3	11.0	2.4	50.7*	11.1
S=C(NNc1nc(Nc2ccccc2)nc(N2CCCCC2)n1)NC1CCCCC1	-1.3	36.0	13.8	14.5	60.2*	-8.9
CCOC(=O)c1c(C)oc2c1c(C(c1cccnc1)N1CCOCC1)c(O)c1ccccc12 (stereo unspecified)	90.9*	17.9	24.8	34.9	3.5	24.9
COc1cc2sc3ccc(-c4ccc5[nH]ccc5c4)cc3c(=O)c2cc1OC	-16.1	17.0	-1.9	4.7	19.8	-3.8
COc1cccc(-c2nnc(NC(=O)c3ccc(S(=O)(=O)N4CCOCC4)cc3)o2)c1	-2.5	22.3	15.1	15.4	87.6*	-5.7
Cc1cc(/C=C2/C(=N)N3C(=NC2=O)SN=C3S(C)(=O)=O)c(C)n1-c1ccc(F)cc1	-0.8	12.4	20.2	29.6	64.2*	16.2
O=C(N/N=C/c1ccncc1)c1cc2ccccc2cc1O	-18.0	-21.2	1.6	-1.5	11.3	90.7*
CC1CCC(=O)N(CCC#N)CC1 (stereo unspecified)	-21.5	-19.3	-4.3	1.1	1.4	-8.7
Cc1nn(-c2ccccc2)c(Cl)c1/C=C1\SC(=S)N(CCCCCC(=O)O)C1=O	-2.8	14.1	-8.2	33.8	80.2*	?
CCN1CCN(c2cc3c(cc2F)c(=O)c(C(=O)O)cn3C2CC2)CC1	13.0	8.5	4.1	6.9	103.5*	/
COc1ccccc1C(=O)NNC(=O)C(=O)Nc1cccc(Cl)c1C	-8.4	-34.3	-38.0	-37.4	53.0*	43.1
COc1ccc(-c2ccc(=O)n(CC(=O)Nc3cccc(O)c3)n2)cc1OC	3.9	7.7	-15.0	2.7	/	110.5*
c1ccn2cc(-c3ccc4c(c3)OCCO4)nc2c1	40.0	19.4	12.0	31.1	7.6	-16.8
CCOc1ccc2nc(Cl)c(/C=C/C(=O)c3ccco3)cc2c1	/	34.5	37.2	41.0	15.9	53.2
SMILES	PfHsp90 yeast 2	tim10-1 inh	TIM10 inh	tim23-1 inh	SKKanGAS inh	Calb FLC
Cc1csc(CNc2ncnc3ccc(-c4cccc(Cl)c4)cc23)c1	122.1*	-0.2	-7.4	38.3	/	/
O=S(=O)(c1ccc(Cl)c(Cl)c1)c1snnc1-c1ccccc1	52.7	/	/	/	29.0	94.8*
Cc1nc(N)nc(N)c1-c1ccc(Cl)c(Cl)c1	-34.5	/	/	/	/	/
CCCCn1c(CN2CCN(C(=O)OCC)CC2)nc2c1c(=O)n(C)c(=O)n2C	/	3.1	7.8	6.3	2.7	101.5*
CN1C(=O)C(N=Nc2ccc([N+](=O)[O-])cc2)SC1=S (stereo unspecified)	113.6*	/	/	/	/	/
COc1ccc2c(c1)[nH]c1c(=O)n(CCc3cnc[nH]3)cnc12	/	11.5	-5.2	-9.8	100.0*	-21.1
O=C1OC(c2ccccc2)(c2cc(Br)ccc2O)c2ccccc21 (stereo unspecified)	-114.8	/	/	/	/	/
Cc1cc(C)c2nc(NNC(=O)c3cc(=O)c4ccccc4o3)sc2c1	-69.4	12.4	-29.8	27.1	84.8*	-19.1
Nc1ccc(N2CCN(c3cccc(Cl)c3)CC2)cc1	-6.4	-13.7	5.4	20.4	4.4	101.3*
N/C(=N\OC(=O)c1cccc2ccccc12)c1cccc([N+](=O)[O-])c1	-5.1	32.9	5.9	21.7	-15.5	-9.5
CCc1ccc(N2CC(C(=O)Nc3ccc(S(=O)(=O)NCC4CCCO4)cc3)CC2=O)cc1 (stereo unspecified)	20.5	-10.7	3.5	3.9	6.8	-1.1
Cc1cc(C(=O)N/N=C/c2ccc(N(C)C)cc2)c2ccccc2n1	-27.5	-1.6	14.3	-2.0	1.5	3.6
COc1ccc(CNC(=O)COC(=O)CO/N=C(\C)c2ccc3c(c2)OCO3)cc1	/	18.0	22.3	30.0	-5.9	-3.7
COc1ccccc1-c1cc(C(F)(F)F)nc(S(=O)(=O)CCCC(=O)Nc2cccnc2Cl)n1	-28.9	/	/	/	/	/
Cc1cc(C)c2sc(N(CCCN(C)C)C(=O)c3ccc(S(=O)(=O)N4CCc5ccccc5C4)cc3)nc2c1	-16.7	2.9	3.4	1.3	9.8	-0.8
COc1ccc(N2CCN(Cc3nc(N)nc(Nc4ccc(C)c(Cl)c4)n3)CC2)cc1	25.0	18.8	28.3	43.6	74.1*	72.9
COc1cc(Cc2cnc(N)nc2N)cc(OC)c1OC	-13.2	0.2	5.8	-2.7	50.6*	/
COc1ccc(OC)c(-n2c(CNC3CCN(Cc4ccccc4)CC3)nc3ccccc3c2=O)c1	-15.2	-9.6	0.9	9.2	2.2	0.7
CCN(CC)c1ccc(-c2nn3c(-c4n[nH]c5c4CCC5)nnc3s2)cc1	-21.6	-3.4	-24.2	7.7	85.4*	-10.8
CC1=NN2C(=N)/C(=C\c3cc(C)n(-c4ccccc4)c3C)C(=O)N=C2S1	-56.9	-7.7	-0.6	-1.1	10.1	-23.0
O=C1CC(NC(=O)C(F)(F)F)=NN1c1ccccc1	10.1	-3.8	-26.9	12.1	3.6	-10.5
COc1cccc(OC)c1C(=O)Nc1cc(C)nn1-c1nc2ccccc2[nH]1	4.4	17.0	18.6	33.7	51.5*	0.6
O=C(Nc1nc(-c2cccs2)cs1)c1ccc(S(=O)(=O)N2CCCCC2)cc1	-18.2	13.8	10.7	23.3	22.9	-0.7
CCOc1ccc(OCc2ccc(C(=O)N/N=C(\C)c3ccccn3)cc2)cc1	6.3	/	/	/	92.5*	?
